HEK cytotox – cytotoxic compounds in HEK 293 cells; HEK 293 viability, ATP luminescence (CellTiter-Glo), 48-72 h; Potency, µM (titrated, usually from 115 µM), actives largely listed as inhibitors; 6.6% of 94,000 active; further: nearly all actives have a fitted effect of over 60% in size
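250 HEK 293 cells/well; compound by pintool; incubated 48 or 72 hr at 37 degree Celsius; CellTiter-Glo added, 10 min RT, luminescence imaged.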
FLuc inh – Photinus pyralis luciferase inhibition; AID 1347043; purified P. pyralis luciferase, luminescence, biochemical; 2.5% of 76,000 active; Potency, µM (series often up to 115 µM), usual class: inhibitors; further: nearly all actives have a fitted effect of over 65% in size
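Cell-free enzyme assay, 10nM P. pyralis luciferase, luciferin and ATP each at 10uM. Inhibition profiled over a 6-point titration, read as luminescence.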
NPR1 antag – antagonists of human natriuretic peptide receptor Npr1; HEK293 hNpr1 GloSensor cGMP, ANP-stimulated luminescence; Potency, µM (series often up to 46.3 µM), usual class: inhibitors; 1.6% of 76,000 active; AID 1347048; calls by dose curve; further: nearly all actives have a fitted effect of over 60% in size
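Compound pre-incubated 30 min at room temperature on GloSensor-loaded HEK293 cells stably carrying hNpr1 and the pGS-40F cGMP biosensor. Stimulation uses hNppA at 0.1 nM final; luminescence is taken at baseline and 20 min post-agonist.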
NIH3T3 tox – cytotoxic compounds in NIH 3T3 cells; AID 1345082; 4.3% of 94,000 active; NIH 3T3 viability, CellTiter-Glo ATP luminescence, 48-72 h; Potency, µM (highest dose often 96.7 µM), hits mostly inhibitors; further: nearly all actives have a fitted effect of over 55% in size
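Cells were seeded at 400 per well, treated with pin-transferred compound, and kept 48 or 72 hr at 37 °C before CellTiter-Glo addition and luminescence imaging of cellular ATP.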
GPT2 inhibitor – inhibitors of human GPT2 alanine aminotransferase; Recombinant GPT2, coupled pyruvate oxidase/HRP Amplex Red fluorescence; Potency, µM (highest dose often 57.7 µM), usual class: inhibitors; 0.25% of 100,000 active; further: nearly all actives have a fitted effect of over 60% in size
Target sequence (Q8TD30 whole entry, looked up): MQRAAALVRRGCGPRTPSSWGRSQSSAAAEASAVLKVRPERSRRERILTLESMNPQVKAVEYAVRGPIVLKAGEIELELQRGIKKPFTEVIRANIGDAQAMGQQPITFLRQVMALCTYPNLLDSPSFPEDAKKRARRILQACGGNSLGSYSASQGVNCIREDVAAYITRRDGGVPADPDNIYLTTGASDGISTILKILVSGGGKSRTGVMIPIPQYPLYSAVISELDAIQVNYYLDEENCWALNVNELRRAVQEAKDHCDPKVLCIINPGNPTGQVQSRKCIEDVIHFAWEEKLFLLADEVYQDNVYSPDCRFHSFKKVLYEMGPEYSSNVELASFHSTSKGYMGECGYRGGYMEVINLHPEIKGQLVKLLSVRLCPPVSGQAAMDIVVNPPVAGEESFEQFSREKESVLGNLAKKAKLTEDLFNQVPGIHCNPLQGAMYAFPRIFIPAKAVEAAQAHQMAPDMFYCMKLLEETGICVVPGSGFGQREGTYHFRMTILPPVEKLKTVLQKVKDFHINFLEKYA
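Inhibition is scored from Amplex Red fluorescence generated when pyruvate oxidase and HRP act on pyruvate released by GPT2. Reactions contain 10ng/uL enzyme, 250uM a-KG and 2mM L-alanine and run 30 min at room temperature.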
Each line names hits and unclear results; the compound was inactive in the other large screens. Only some compounds are listed: those with a hit (about 10% of all), similar ones and a draw of the others. Unless noted, the call rests on the fitted dose curve; in most records, active means well fitted curve in the direction sought with a large enough effect; inconclusive means small, poorly fitted or top-dose-only effect, or another doubt; inactive means no such curve, though single readings can be large; an effect the other way counts as inactive or inconclusive.

CC(C)N1C[C@@H]2C[C@H]1C(=O)N(Cc1ccccc1)c1ccccc1O2	HEK cytotox inconclusive, NIH3T3 tox 50µM
O=C1CC2(CCN(C(=O)C3CCCN3C(=O)Cc3cccc(Cl)c3)CC2)Oc2ccccc2N1 (stereo not drawn)	HEK cytotox inconclusive, NIH3T3 tox inconclusive (no result: FLuc inh, NPR1 antag)
O=C(NC1CCCC1)N1CC(Oc2ccccc2-c2nc(-c3ccccc3)no2)C1	HEK cytotox inconclusive, NIH3T3 tox 32µM
CCOC(=O)c1ccc(NC(=O)Cn2ccn3nc4c(c3c2=O)CCCCC4)cc1	HEK cytotox 45µM, NIH3T3 tox inconclusive
COc1ccc(Nc2ccnc(N3CCN(C(=O)C4CCCC4)CC3)n2)cc1	HEK cytotox 28µM, NIH3T3 tox inconclusive (no result: FLuc inh, NPR1 antag)
CCN1c2cc(C(=O)NCc3cccc(C(F)(F)F)c3)ccc2C(=O)N2CCCCCC21 (stereo not drawn)	HEK cytotox 17.8µM, NPR1 antag inconclusive, NIH3T3 tox inconclusive
Cc1ccc(C(=O)N2CCC3(CC2)N(c2ccccc2)C(=O)CS3(=O)=O)s1	none
Cn1c(CN2CCOC[C@H]2c2ncc(-c3ccc(Cl)s3)[nH]2)nc2ccccc21	HEK cytotox inconclusive, NPR1 antag inconclusive, NIH3T3 tox 89µM
CC(C)=CC[C@H]1O[C@]2(O)C([C@H]3CCC4[C@@]5(C)CC[C@H](O[C@@H]6O[C@H](CO)[C@H](O)[C@H](O[C@@H]7O[C@H](CO)[C@@H](O)[C@H](O)[C@H]7O)[C@H]6O[C@@H]6O[C@@H](C)[C@H](O)[C@@H](O)[C@H]6O)C(C)(C)C5CC[C@@]4(C)[C@]3(C)[C@H]2O)[C@@]1(C)O (stereo partly drawn)	none (no result: HEK cytotox, FLuc inh, NPR1 antag, NIH3T3 tox)
O=C(C1CC1)N1CCN(Cc2ccccc2-c2cccnc2)CC1	HEK cytotox inconclusive, NIH3T3 tox inconclusive (no result: FLuc inh, NPR1 antag)
COc1ccc(-c2onc(C)c2C(=O)NCc2c(OC)cc(OC)cc2OC)cc1	HEK cytotox 31.6µM, NIH3T3 tox inconclusive
COc1cccc(CNC(=O)C2CCN(C(=O)c3ncn4c3COC(c3ccccc3)C4)CC2)c1 (stereo not drawn)	FLuc inh 22µM
CC(C)N1C[C@@H]2C[C@H]1C(=O)N(Cc1cccnc1)c1ccccc1O2	NIH3T3 tox inconclusive
CC(C)Cc1cnc(C2CCCN(C(=O)OC(C)(C)C)C2)[nH]1 (stereo not drawn)	HEK cytotox inconclusive, NIH3T3 tox 89µM (no result: FLuc inh, NPR1 antag)
Cc1ccc(Nc2ccnc(N3CCCC(C(=O)NC4CC4)C3)n2)cc1 (stereo not drawn)	HEK cytotox inconclusive, NIH3T3 tox inconclusive (no result: FLuc inh, NPR1 antag)
Oc1ccccc1CN1CCNc2cnc(OCc3cccnc3)cc2C1	HEK cytotox 100µM, NPR1 antag inconclusive
Cc1c(CN(C)Cc2cccc3ncccc23)c(=O)n(-c2ccccc2)n1C	none
CCOC(=O)c1oc2ccc(S(=O)(=O)NCC3Cn4cccc4C(=O)N3C)cc2c1C (stereo not drawn)	HEK cytotox 40µM, NPR1 antag inconclusive
CNC(=O)c1cc(C2CC2)nc2onc(C3CCN(C(=O)c4cccnc4)CC3)c12	none (no result: FLuc inh, NPR1 antag, GPT2 inhibitor)
O=C1COc2ccc(Nc3ccccc3)nc2CN1CCOc1ccccc1	HEK cytotox inconclusive, FLuc inh inconclusive, NPR1 antag inconclusive, NIH3T3 tox inconclusive
CCCN(CC1CCOC1)C(=O)c1ccccc1C(F)(F)F (stereo not drawn)	none
O=C(C1CCCCN1Cc1ccc(-c2cccs2)cc1)N1CCC(Cc2ccccc2)CC1 (stereo not drawn)	HEK cytotox inconclusive, NIH3T3 tox inconclusive (no result: FLuc inh, NPR1 antag)
Cc1nn(-c2ccccc2)c2c1C(C(C)C)N(C1CCCN(C(=O)C3CC3)C1)C2=O (stereo not drawn)	HEK cytotox 28.2µM, NIH3T3 tox inconclusive (no result: FLuc inh, NPR1 antag, GPT2 inhibitor)
Cc1cc2cc(-c3c(C)noc3C)nc(NCCN(C)C)c2o1	HEK cytotox 100µM, NIH3T3 tox inconclusive
O=C(Cc1cccc(F)c1)N1CCC(Cc2nc(-c3cnccn3)no2)CC1	NIH3T3 tox inconclusive
O=C(c1ccoc1)N1CCC[C@H](n2c(=O)n(Cc3ccccc3)c3cccnc32)C1	HEK cytotox inconclusive, NIH3T3 tox inconclusive
O=C(c1nnn2c1COC(c1ccc(Cl)cc1)C2)N1CCN(C(=O)C2(c3ccccc3)CC2)CC1 (stereo not drawn)	HEK cytotox 22.4µM, NPR1 antag inconclusive, NIH3T3 tox 28.2µM
CNC(=O)[C@@H]1C[C@H](Oc2ccccc2)CN1C1CCN(Cc2cccc(C#N)c2)CC1	HEK cytotox inconclusive (no result: FLuc inh, NPR1 antag)
COCCNC(=O)c1ccc2c(c1)C1(CCN(C)C1)CN2Cc1csc(C)n1 (stereo not drawn)	NIH3T3 tox inconclusive
COc1cccc(C(=O)N2CCC(N3C(=O)c4c(c(C)nn4-c4ccccc4)C3C(C)C)CC2)c1 (stereo not drawn)	HEK cytotox 45µM, NIH3T3 tox 35µM (no result: FLuc inh, NPR1 antag, GPT2 inhibitor)
CCc1cccc2c(C(CC(=O)NCCc3ccccc3)c3ccc(OC)c(OC)c3)c[nH]c12 (stereo not drawn)	HEK cytotox inconclusive, FLuc inh inconclusive, NIH3T3 tox inconclusive
COc1ccccc1OCc1nnc(C(=O)N2CCC[C@@H]2C(c2ccccc2)c2ccccc2)n1-c1ccccc1	HEK cytotox inconclusive
CC1=NS(=O)(=O)N(C)C=C1C(=O)OCc1nc(-c2ccsc2)no1	NPR1 antag inconclusive
C/C=C/CN1C[C@@H](NC(=O)c2cccc(N(C)C)c2)C[C@H]1C(=O)NCC	none
Cc1nn(-c2ccccc2)c2c1C(C1CC1)N(C1CN(C(=O)Cc3cccc(Cl)c3)C1)C2=O (stereo not drawn)	HEK cytotox 25.1µM, NIH3T3 tox inconclusive (no result: FLuc inh, NPR1 antag, GPT2 inhibitor)
O=C(C1CCN(Cc2ccccc2-c2ccccc2F)CC1)N1CCC(Cc2ccccc2)CC1	HEK cytotox 35µM, NIH3T3 tox 35µM (no result: FLuc inh, NPR1 antag, GPT2 inhibitor)
CN(C)C[C@@H]1CN(Cc2ccncc2)C[C@H]1NC(=O)c1ccc(Cl)cc1	HEK cytotox 39.8µM, NIH3T3 tox inconclusive
COc1cccc(-c2ccc(NC(=O)C3CCCN(C(=O)CC(F)(F)F)C3)cc2)c1 (stereo not drawn)	HEK cytotox inconclusive, FLuc inh inconclusive, NPR1 antag 15.8µM, NIH3T3 tox inconclusive
CC(C)(C)c1cccc(CN2CCC3(CCNCC3)C2)c1O	HEK cytotox 22.4µM, NIH3T3 tox 22.4µM
Cc1ccc(Nc2ccnc(N3CCCC3C(=O)N3CCCC(C)C3)n2)cc1 (stereo not drawn)	HEK cytotox inconclusive, NIH3T3 tox inconclusive (no result: FLuc inh, NPR1 antag)
CNC(=O)c1cc(C2CC2)nc2onc(C3CCCN3C(=O)NC(C)c3ccccc3)c12 (stereo not drawn)	none (no result: FLuc inh, NPR1 antag, GPT2 inhibitor)
CC(=O)Nc1cccc(C(=O)NC2CCCN(c3cc(-c4ccc(Cl)cc4)[nH]n3)C2)c1 (stereo not drawn)	HEK cytotox 45µM, FLuc inh 32µM, NIH3T3 tox inconclusive
CCc1cccc(NC(=O)Cn2c(-c3ccc(Cl)cc3)nc(C)c(CCO)c2=O)c1	HEK cytotox inconclusive, GPT2 inhibitor inconclusive
CC1=C[C@@H](CN2CCC(O)CC2)[C@H](C(C)C)C[C@H]1Cc1nnc(-c2ccncc2)o1	HEK cytotox inconclusive, NIH3T3 tox inconclusive

Assay outcomes: PubChem BioAssay, National Center for Advancing Translational Sciences (NCATS)
